Assay results from PubChem BioAssay (NCATS).
Inconclusive results are not listed. A call without a number means that no potency is given here. The source made the active and inactive calls. Calls come from the whole dose curve; as a rule, active = well fitted cell-killing curve with a large enough effect; inconclusive = small, poorly fitted or top-dose-only effect; inactive = no such curve, though single readings can be large or run the other way.

Assay: qHTS of pediatric cancer cell lines to identify multiple opportunities for drug repurposing: Confirmatory screen for U-2 OS cells (AID 1347122); note: nearly all actives have a fitted effect of over 65% in size
Details: U-2 OS osteosarcoma cell viability; series mostly up to 45.9 µM
Text: Drug repurposing or repositioning has been offered as a strategy for drug development in oncology programs. This approach has special potential for childhood cancers and other rare or orphan diseases, where the expected return on new drug development has been a disincentive to pharmaceuticals.
In this project we exploit the poly-pharmacology of drugs to discover new indications via phenotypic screening of a panel of 19 well-characterized cell lines derived from solid tumors seen in children and adolescents. The goal is to identify approved drugs with previously unrecognized anticancer properties that has the potential to reveal new mechanisms and biological processes involved in carcinogenesis or drug resistance. We employed a titration-based paradigm (quantitative high-throughput screening or qHTS), where all compounds were tested at multiple concentrations for their effect on cell viability. Concentration-response curves (CRCs) were derived directly from the primary screen, and both potency and efficacy values were used to identify compounds with robust bioactivity profiles. We screened the NIH Chemical Genomics Center (NCGC) Pharmaceutical Collection (NPC) and Mechanism Interrogation Plate (MIPE) small molecule collections of approved and investigational compounds against these cell lines; and measured metabolically active cells after 48 hours of compound treatment as a proxy for cell viability.
Assay Submitter: Nathalia J. Martinez, National Center for Advancing Translational Sciences, National Institutes of Health, Rockville, MD, USA; email: natalia.martinez@nih.gov
[1] Shen, M et al. Quantitative high-throughput phenotypic screening of pediatric cancer cell lines identifies multiple opportunities for drug repurposing. Oncotarget 2017 Dec 19;9(4):4758-4772. PMID 29435139.
The cells were obtained from University of North Carolina (UNC), Pediatric Preclinical Testing Program (PPT), and Coriell Institute (CI).
qHTS cell viability assay:
Cells were assayed in growth media at a density of 500-1,000 cells/well. Five microliters of cells were dispensed into 1,536-well, white, solid-bottom, TC-treated plates (Greiner Bio One) using a multidrop dispenser and incubated at 37 degrees C, 5% CO2, under a humidified atmosphere for 5 hours. Twenty-three nanoliters of compounds and controls (neutral control DMSO or positive control bortezomib at final concentration of 2.3 µM) were subsequently transferred by Kalypsys pintool. For primary screens, the MIPE collection was tested at 11-point dilutions (final concentrations range from 0.78 nM to 46 µM) and the NPC collection at 8-point dilutions (final concentrations range from 0.59 nM to 46 µM). Compounds tested in follow-up screens were assayed at 11-point dilutions. Cells were incubated for 48 hours, followed by addition of 3 µL of CellTiter-Glo (Promega). After a 15 min incubation at room temperature, samples were analyzed for luminescence intensity using a ViewLux High-throughput CCD imager equipped with clear filters.
Potency is the fitted concentration of half-maximal effect.

Q: With `COc1ccc2c(C(=O)c3ccc(Cl)cc3)c(C)n(CC(=O)O)c2c1` as the compound, how does the Potency read?
A: inactive

Q: For `C[C@@H]1C[C@@H]([C@H](O)CC2CC(=O)NC(=O)C2)C(=O)[C@@H](C)C1`, which Potency is on record?
A: 3.29 µM (active)

Q: For `Cc1ccc([N+](=O)[O-])[c]2c1[O][Hg]2`, which Potency is on record?
A: 9.27 µM (active)

Q: Which Potency does the source give for `CN1[C@@H]2CC[C@H]1CC(OC(=O)c1cc(Cl)cc(Cl)c1)C2` (some centres not stated) here?
A: inactive

Q: With `CCCCCCCCC(=O)NCc1ccc(O)c(OC)c1` as the compound, how does the Potency read?
A: inactive

Q: Which Potency does the source give for `CCc1ccc(C2CCNCC2)cc1` here?
A: inactive

Q: For `O=C(O)Cc1ccccc1`, which Potency is on record?
A: inactive

Q: Which Potency does the source give for `COc1ccc(C(=O)N2CCCC2=O)cc1` here?
A: inactive

Q: For `CC1Sc2c(C(=O)O)c(=O)c3cc(F)c(N4CCNCC4)cc3n21` (configuration not stated), which Potency is on record?
A: inactive

Q: With `CCCCCCCCCCCC[N+](C)(C)CCOc1ccccc1` as the compound, how does the Potency read?
A: 13.1 µM (active)

Q: For `COC(=O)C1=CCCN(C)C1`, which Potency is on record?
A: inactive

Q: Which Potency does the source give for `CN(C)C(=S)SSC(=S)N(C)C` here?
A: 3.69 µM (active)
